Pf apPOL inh = Pf-apPOL DNA polymerase inhibition; Recombinant Pf-apPOL, molecular beacon fluorescence, 1.5 h; inhibition, % at 10 µM; 210,000 compounds, 0.25% hits
mHTT-CaM PPI inh = mHTT-calmodulin interaction abrogation. AlphaScreen His-mHTT/GST-CaM binding, luminescence. 190,000 compounds, 3.6% hits. AID 1671202. inhibition, % at 15 µM. P42858;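 note: 0% = both proteins with DMSO and 100% = one protein alone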
Starred values were filed as active, the others as inactive; . = no result shown. Only some compounds are listed: those with a hit (about 3.6% of all), similar ones and a draw of the others. Cut-off read from the data, not from the text of the source: active = inhibition above about 50%; inactive = the rest.

SMILES	Pf apPOL inh	mHTT-CaM PPI inh
CC1C(=NO)C(C)C(c2ccc(N(C)C)cc2)NC1c1ccc(N(C)C)cc1 (stereo unspecified)	-11	76*
COc1ccccc1CNC(=O)c1cnn2c(C)c(Cc3cccc(Br)c3)c(C)nc12	-11	6
Cc1ccc(C)n1-c1ccc(Cl)cc1O	-8	93*
CCN(CC)S(=O)(=O)c1ccc2oc(C(=O)NCCc3ccccc3)c(C)c2c1	-7	-5
Cc1cc2n(c1)CCn1c(C)ccc1-2	42	93*
CCOc1ccc(C=C2SC(=S)N(CCCCCC(=O)O)C2=O)cc1OC	14	47
COc1ccc(C2C3=C(CCCC3=O)Nc3nc(-c4cccc(C)c4)nn32)cc1OC (stereo unspecified)	-2	86*
O=C(c1c(F)cccc1F)N1CCN(c2nc(CN3CCCCC3)cs2)CC1	0	9
CN(C)c1ccc(Nc2nc(-c3ccc(Cl)c(Cl)c3)cs2)cc1	-1	82*
COc1cc(O)c(C(CC(=O)N2CCN(c3ccccc3)CC2)c2ccc3c(c2)OCO3)c(OC)c1 (stereo unspecified)	0	62*
O=C1c2ccccc2-c2onc3c(N4CCOCC4)cc(N4CCOCC4)c1c23	-3	39
CCN(CC)CCC(c1ccc(N(C)C)cc1)c1c(OC)cc(OC)c2c1OC(=O)CC2c1ccc(N(C)C)cc1 (stereo unspecified)	0	101*
Cn1ccc(-c2ccnc(NN)n2)n1	.	99*
Cc1c(C(=O)O)c(-c2ccccc2)nn1-c1ccccc1	-5	0
Cn1cc(C(=O)Nc2nc3ccccc3s2)c2nn(-c3ccccc3)c(=O)c-2c1	-4	-22
Cc1cccc(CN(CCO)Cc2ccccc2)c1	5	-14
Cc1cc(C2(c3ccc(O)c(C)c3)C(=O)N(C)c3ccc(Br)cc32)ccc1O	-6	87*
CCCNC(=O)C1CCCN(c2cnc3nccnc3c2)C1 (stereo unspecified)	2	-1
O=C(c1ccccc1)N1CCC2(CC1)NC(=O)N(Cc1ccc(F)cc1)C2=O	-4	8
O=C(NCCC(O)c1ccccc1)C12CC3CC(CC(C3)C1)C2 (stereo unspecified)	-4	-6
CCOc1ccc(NC(=O)C2CC(=O)N(CCc3c[nH]c4ccc(F)cc34)C2)cc1 (stereo unspecified)	1	16
CC(C)C1C(=O)N(Cc2cn(CCC3OCCO3)nn2)CCS(=O)(=O)N1Cc1ccc(-c2ccccc2Cl)cc1 (stereo unspecified)	-1	66*
Cc1cccc(CNC(=O)c2nn(C)c3c2CN(C(=O)C2CC2)CC3)c1	-7	6
CCN(CC)S(=O)(=O)c1ccc(C(=O)Nc2nnc(-c3cccs3)o2)cc1	0	27
COc1ccc(-n2c(C)ccc2C)c(N)c1	-2	54*
SMILES	Pf apPOL inh	mHTT-CaM PPI inh
COc1ccc(/C=C(\C#N)c2[nH]nc(N)c2C#N)cc1Br	0	69*
CCN1c2cc(C)ccc2-n2cccc2C12CCN(C(=O)Nc1ccc(C)cc1)CC2	-6	44
O=C(O)c1cc(N2C(=O)C3C4c5ccccc5C(c5ccccc54)C3C2=O)ccc1Cl (stereo unspecified)	0	1
COC(=O)c1cc(Nc2ccc(N(C)C)cc2)c2ccccc2n1	-6	-2
O=C(c1ccc(F)cc1)N1CCCC(c2ccnc(-c3ccccc3)n2)C1 (stereo unspecified)	-2	18
O=C1C2CCCN2C(c2ccco2)N1c1ccc(Cl)c(Cl)c1 (stereo unspecified)	-10	4
NCCCCCCNc1nc2c(=O)[nH]cnc2n1C1OC(CO)C(O)C1O (stereo unspecified)	.	-5
CCSc1nnc2c(n1)OC(c1ccncc1)Nc1ccccc1-2 (stereo unspecified)	1	3
COc1ccc(CNC(=O)c2cccc(N3CCNC(c4ccccc4)C3)n2)cc1OC (stereo unspecified)	-3	10
O=C(Nc1ccc(F)cc1)O[C@@H]1C[C@H]2C[C@@H]1[C@H]1CCCCN1C2	-6	-2
O=C(COc1cccc(Cl)c1)N1CCN(c2nc(CN3CCCCC3)cs2)CC1	-2	3
Cc1ccc(S(=O)(=O)N=C2C=CC(=O)C=C2)cc1	-5	46
COc1ccc(Cc2c(C)nc(C)nc2N2CCN(C(=O)C3CCCC3)CC2)cc1	0	17
COc1cc(Nc2ncc3c(n2)CCN(Cc2ccc(F)c(F)c2)C3)cc(OC)c1	-1	11
O=C1CCC(=O)N1c1ccc(NC2CCCc3ccccc32)c([N+](=O)[O-])c1 (stereo unspecified)	-14	66*
Cc1ccc(Cl)cc1N1CCC(C(=O)NCC2CCCO2)C1=O (stereo unspecified)	-2	1
CCN1CCC2(CC1)N=C(c1ccccc1O)CC(c1ccc(Cl)cc1)N2 (stereo unspecified)	-2	60*
COc1ccc(CCNC(=O)C2CCCN(c3ccc(-c4ccco4)nn3)C2)cc1OC (stereo unspecified)	-7	2
CCc1ccc(N(CC(=O)N2CCN(c3ccccc3)CC2)S(=O)(=O)c2ccccc2)cc1	3	54*
Cc1c(C(=O)Nc2c3c(nn2C(C)(C)C)CSC3)cccc1[N+](=O)[O-]	3	92*
COc1ccccc1C1CC(c2ccc(C)cc2)=NN1C(=O)CN1CCCCC1 (stereo unspecified)	-5	40
Cc1nc2c(C(=O)NC3CCCCC3C)cnn2c(C)c1Cc1cccc(Cl)c1 (stereo unspecified)	-10	71*
Cc1ccc(/C=C2\N=C(c3cc(F)c(F)cc3Cl)OC2=O)cc1	-7	1
Cc1ncc(CO)c2cc(C(N)=O)c(=Nc3ccccc3F)oc12	-1	15
COc1cccc(NC2=C(N(C)C)C(=O)c3ccccc3C2=O)c1	1	58*
SMILES	Pf apPOL inh	mHTT-CaM PPI inh
COc1cc(C=O)cc(Cl)c1OC	-2	2
CCc1cc(-c2[nH]ncc2-c2cnn(-c3ccccc3)c2)c(O)cc1O	-3	94*
CCN(CC)c1ccc(C=C2C(=O)OC(C)(C)OC2=O)c(OC)c1	8	28
COC(CNC(=O)c1ccc(N2CCc3ccccc32)c([N+](=O)[O-])c1)OC	-4	58*
O=c1cc(CO)oc(C(Nc2ncccn2)c2ccc(F)cc2)c1O (stereo unspecified)	-4	10
COc1ccc(S(=O)(=O)n2c([N+](=O)[O-])cnc2C)cc1OC	-4	2
COc1cc(Sc2ccccc2[N+](=O)[O-])ccc1N	1	55*
COc1ccc(NC(=O)C2CCN(c3cc(=O)n(C)c(=O)n3C)CC2)c(OC)c1	5	44
COc1ccccc1NC(=O)C1CC(Cl)=CCC1C(=O)O (stereo unspecified)	0	3
CC(C)(C)C(=O)Nc1sc2c(c1C(=O)Nc1ccccn1)CCCC2	-8	-6
COc1ccc(NC(=O)C2CCCN(c3nccc4sc(C)cc34)C2)cc1OC (stereo unspecified)	-4	71*
COc1ccc(-c2nc3n(n2)C(c2ccc(Cl)cc2)C2=C(CCCC2=O)N3)cc1OC (stereo unspecified)	0	9
C=CCc1cc(Cl)ccc1OCCCCn1ccnc1	4	21
Cc1ccc(NC(=O)CN2CCc3ccccc3C2C(=O)N2CCCCC2)cc1Cl (stereo unspecified)	-4	1
Cc1ccc(/C=C(\C#N)c2[nH]nc(N)c2C#N)cc1	-1	31
Cc1ccc(C)n1-c1ccc(C(=O)O)cc1O	-1	12
Cc1ccc(C)n1-c1ccc(Br)cc1	-6	.
